TbREL1 primary – TbREL1 RNA ligase inhibitors, primary screen, biochemical, FRET fluorescence; RNA-editing ligase 1, mitochondrial (Trypanosoma brucei brucei), P86926; TbREL1 RNA ligation; inhibition, % at 9.66 µM; hit rate 0.49% among 89,000; AID 1117264, 2014;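 active = inhibition above the mean inhibition across all screened compounds plus 3 SD, cut at about 11% in these data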
Target sequence (P86926 whole entry, looked up): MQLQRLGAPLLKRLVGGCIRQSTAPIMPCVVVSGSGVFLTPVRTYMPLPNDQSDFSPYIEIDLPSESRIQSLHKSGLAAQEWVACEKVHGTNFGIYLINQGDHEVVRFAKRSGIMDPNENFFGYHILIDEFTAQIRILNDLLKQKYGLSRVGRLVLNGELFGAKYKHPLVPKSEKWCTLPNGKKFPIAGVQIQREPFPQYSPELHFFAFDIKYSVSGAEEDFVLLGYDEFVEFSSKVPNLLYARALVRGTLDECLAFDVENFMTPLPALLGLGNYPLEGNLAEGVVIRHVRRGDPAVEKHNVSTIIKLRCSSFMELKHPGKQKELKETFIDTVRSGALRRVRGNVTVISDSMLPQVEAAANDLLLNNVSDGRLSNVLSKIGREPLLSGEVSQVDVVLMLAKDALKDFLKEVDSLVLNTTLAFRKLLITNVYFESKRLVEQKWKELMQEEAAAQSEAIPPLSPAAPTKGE
TbREL1 conf – TbREL1 RNA ligase inhibitors, confirmation, biochemical, FRET fluorescence, triplicate | shares compounds with TbREL1 primary | TbREL1 RNA ligation | inhibition, % at 9.66 µM | hit rate 37% among 390 | AID 1117282, 2014;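 active = mean inhibition across replicates above a set limit taken from the earlier primary screen, cut at about 11% in these data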
Large screens that a line does not name were inactive (follow-up assays come after a bar, where shown). Many of the other results were omitted from the sample, so hits are more common in it than they were.

Cc1ccc(S(=O)(=O)N2CCN(C(=O)COC(=O)CSc3ccccc3)CC2)c(C)c1	none
O=C(O)c1cccc(NS(=O)(=O)c2cccc3cccnc23)c1	none
O=C(C[n+]1cc(-c2ccc(F)cc2)n2c1CCC2)Nc1nc(-c2ccc(F)cc2)cs1	none
Cc1ccccc1C(=O)NC(=S)NC1CCS(=O)(=O)C1 (configuration not stated)	none
Cc1nc(S/C(=C/c2ccc(-c3ccc(C(=O)O)cc3)o2)C(=O)O)n[nH]1	TbREL1 primary 21 | TbREL1 conf 17
C[C@H]1[C@@H](O)CC[C@@]23CCCN2C(=O)CCC[C@@H]13	none
CC(C)CCOc1ccc(-c2c(=O)n(OCc3ccc([N+](=O)[O-])cc3)c3ccccc3[n+]2[O-])cc1	none
CCN(Cc1ccccc1)S(=O)(=O)c1ccc(C(=O)N(CCCN(C)C)c2nc3cc(C)cc(C)c3s2)cc1	TbREL1 primary 15 | TbREL1 conf inactive
C[C@H](NC(=O)c1nc[nH]c1C(=O)N[C@H](C)c1ccccc1)C(=O)OCc1ccccc1	none
CN(C)/C=C1/C(=O)N(c2ccc([N+](=O)[O-])cc2)N=C1c1ccccc1	none
O=C1c2cccc3cccc(c23)C(=O)N1CCN1CCN(C(=S)Nc2ccccc2)CC1	none
CSCCC(NC(=O)c1ccccc1Cl)C(=O)NCCOc1ccc(C)cc1 (configuration not stated)	none
Fc1ccccc1OCCCN1CCOCC1	none
Cc1ccc2nc(C3CCCCC3)c(Cc3ccccc3C(F)(F)F)n2c1	none
CN(C)CCCN(C(=O)c1ccc(S(=O)(=O)N2CCCCCC2)cc1)c1nc2c(F)cccc2s1	none
COCCCNCCCCOc1ccc(C)cc1[N+](=O)[O-]	none
CCCOc1ccc2cc(C(=O)NCc3ccccc3)c(=O)oc2c1	none
CCCc1nc2c3ccccc3ccn2c1Cc1cccc(Cl)c1	none
O=C(NCCNC1CCC(c2ccccc2)CC1)c1cccs1 (configuration not stated)	none
O=Cc1ccc(-c2ccc(C(=O)O)cc2)o1	none
CCOC(=O)c1sc2nccc(N(C)C)c2c1N=CNOCc1c(F)cccc1Cl	none
CCC(=O)NC(c1cccs1)c1cc([N+](=O)[O-])c2cccnc2c1OC (configuration not stated)	TbREL1 primary 33 | TbREL1 conf inactive
C=CC[C@@H](Cc1ccc(F)cc1)C(=O)OC[C@@H]1CCCN1C(=O)[C@@H](CC=C)CC(=O)NCCO	none
C=CC[C@@H](Cc1ccc(F)cc1)C(=O)OC[C@@H]1CCCN1C(=O)[C@@H](CC=C)CC(=O)N(CCO)Cc1ccccc1	none
CSCCC(NC(=O)c1ccccc1Cl)C(=O)Nc1ccncc1 (configuration not stated)	none
COc1ccc(-c2cc(C(=O)N3CCCC3)no2)cc1	none
CCCC1NC(=O)c2cccnc2-n2c1nc1ccc(Br)cc1c2=O (configuration not stated)	none
O=C1CCc2cc(S(=O)(=O)NC(Cc3ccccc3)C(=O)NC3CCCC3)ccc2N1 (configuration not stated)	none
COc1cc2c(cc1NC(=O)CSc1nnc(-c3cccnc3)n1-c1ccc(Br)cc1)oc1ccccc12	TbREL1 primary 11 | TbREL1 conf inactive
Cc1ccc(C)c(OCCCNCc2ccccc2)c1	none
COc1cccc(C(=O)N2CCN(C3CCC(c4ccccc4)CC3)CC2)c1 (configuration not stated)	none
CCN(CC(=O)NCc1cccs1)C(=O)c1cccc(S(=O)(=O)N(C)C)c1	none
CCOC(=O)c1sc(NC(=O)c2cccc(S(=O)(=O)N3CCc4ccccc43)c2)c(C#N)c1C	none
Cc1[nH]c(=O)c(C#N)c(C)c1CCC(=O)Nc1cc(S(C)(=O)=O)ccc1Cl	none
CN(C)CCCN(C(=O)c1ccc(S(=O)(=O)N(C)C2CCCCC2)cc1)c1nc2ccc(F)cc2s1	TbREL1 primary 11 | TbREL1 conf inactive
CCCCOCCCNC(=O)N[C@@H](CCSC)C(=O)OC	none
CCOc1ccc(C(=O)NCCCCNC(=O)c2ccc(OCC)cc2)cc1	none
O=C(C1CCCN(S(=O)(=O)c2cc(Cl)ccc2Cl)C1)N1CCCCCC1 (configuration not stated)	none
O=C(c1ccccc1)c1c[nH]cc1-c1ccccc1	none
COCCNCCOCCOc1ccc(Cl)c(C)c1	none
NC(=O)c1ccccc1OCc1nc2ccccc2s1	none
O=C(CSc1nc2ccccc2c(=O)n1NC(=O)Cc1ccccc1)NCCc1ccccc1	none
COc1ccc(Cl)cc1NC(=S)N1CCN(c2ncccn2)CC1	none
CCOc1ccc2nc(N(CCCN(C)C)C(=O)c3ccc(S(=O)(=O)N4CCCC4)cc3)sc2c1	none
Cc1ccc(N(C(=O)Cc2c[nH]c3ccccc23)C(C(=O)NC2CCCCC2)c2ccco2)cc1 (configuration not stated)	TbREL1 primary 11 | TbREL1 conf inactive
Cc1cccc(C(=O)NCC(=O)NC2CCC(C)CC2)c1 (configuration not stated)	none
CN(C)CCCNc1ncnc2oc(-c3ccccc3)c(-c3ccccc3)c12	TbREL1 primary 12 | TbREL1 conf inactive
COCCN(C(=O)COC(=O)C1=COCCO1)c1c(N)n(Cc2ccccc2)c(=O)[nH]c1=O	none
Cc1ccc(N(CC(=O)N2CCn3c2nc2ccccc23)S(=O)(=O)c2c(C)n[nH]c2C)cc1	none
COc1cc(CNC(=O)C2CC2)ccc1OCc1ccccc1	none
CCS(=O)(=O)N1N=C(c2cccs2)CC1c1cc2cc(C)ccc2nc1Cl (configuration not stated)	none
Cc1nc(SCc2ccc(C(=O)O)cc2)nc2c1CCCC2	none
COc1ccc2c3c([nH]c2c1)C1=NCC[C@]12c1ccccc1N=CN2CC3	none
C#CCOCCOCCOCCNc1nc(N2CCN(C(=O)[C@H](CCCN=C(N)N)n3cc(C(N)[C@H](C)CC)nn3)CC2)nc(N2CCN(C(=O)[C@H](CC(N)=O)n3cc(C(N)[C@@H](C)CC)nn3)CC2)n1 (some centres not stated)	none
CCC(=O)Nc1ccc(C(=O)NNC(=O)C(c2ccccc2)c2ccccc2)cc1	none
CC(C)c1c(Cl)c(O)c(-c2ccccc2)c(=O)n1-c1ccc(F)cc1	TbREL1 primary 17 | TbREL1 conf 13
Nc1ncc(CCN2CCOCC2)c(-c2ccc(F)cc2)n1	TbREL1 primary 15 | TbREL1 conf inactive
O=C(O)CCCN1C(=O)/C(=C\c2ccc(-c3nc4ccccc4s3)o2)SC1=S	none
O=C(NNc1cc(Cl)ccc1Cl)C1CCC1	TbREL1 primary 91 | TbREL1 conf inactive
O=C1COc2ccc(C(=O)COC(=O)/C=C/c3ccc(Br)o3)cc2N1	TbREL1 primary 18 | TbREL1 conf inactive
CN(C)CCCN(C(=O)c1ccc(C(=O)c2ccccc2)cc1)c1nc2ccc(F)cc2s1	TbREL1 primary 14 | TbREL1 conf inactive
COc1ccc(N(CC(=O)NCc2cccnc2)S(=O)(=O)c2ccccc2)c(OC)c1	none
O=C(Nc1nnc(C2CC2)s1)c1cncc(Br)c1	none
O=C(OCc1ccccc1)N1CCC2CC1c1c(-c3ccc(C(F)(F)F)cc3)cccc12 (configuration not stated)	none
CN1CCN(CCOc2ccc(Cl)c(Cl)c2)CC1	none
Cc1c(NC(=O)CSc2ncnc3c2cnn3-c2ccccc2)c(=O)n(-c2ccccc2)n1C	none
C#CCOCCOCCOCCNc1nc(N2CCN(C(=O)[C@H](CCCCN)n3cc([C@@H](N)[C@H](C)CC)nn3)CC2)nc(N2CCN(C(=O)[C@H](CCC(=O)O)n3cc([C@@H](N)CCCCN)nn3)CC2)n1	none
CC1=C(C(=O)N2CCOCC2)C(c2cc(C)ccc2C)NC(=S)N1 (configuration not stated)	none
CCN(CC)S(=O)(=O)c1ccc(C(C)NCC(=O)Nc2ccccc2C(=O)NC2CC2)cc1 (configuration not stated)	none
C/C(=N\NC(=O)C1CC1)c1ccc(OC(F)F)cc1	TbREL1 primary 16 | TbREL1 conf inactive
CNCC/C=C1/c2ccccc2CSc2ccccc21	none
COc1ccccc1N=Nc1[nH]c2ccc(C)cc2c1O	none
O=C1COc2ccc(C(=O)COC(=O)Cc3ccc(F)cc3)cc2N1	none
CCCCN(C(=O)c1cccc(S(=O)(=O)N(C)c2ccc(C)cc2)c1)c1c(N)n(CC(C)C)c(=O)[nH]c1=O	none

Bioassay records as filed in PubChem BioAssay.
